This note sets out measurements from PubChem BioAssay (NCI).

Among the test systems are NCI-H23 lung; NCI-H226 lung; NCI-H322M lung; HOP-62 NSCLC; NCI-H460 lung; NCI-H522 lung; A549/ATCC NSCLC; 786-0 renal; COLO 205 colon; DU-145 prostate; K-562 leukemia; MDA-MB-231 breast; RXF 393 renal; SF-268 CNS; SF-295 CNS; SF-539 CNS; UACC-257 melanoma; M14 melanoma; HCT-15 colon; MALME-3M melanoma.
Common to all, as to assay: NCI-60 one-dose screen, 48 h (100 = growth as untreated, 0 = no growth, -100 = all killed)
Common to all, as to conditions: 10 µM

Structures are written as SMILES. The panel holds about 83,000 compounds, 20% with a hit somewhere; the sample as a whole holds those more often.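 48-hour exposure, single concentration, 96-well plates; percent growth endpoint where 0 means no net growth. Active: below 10.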 A number with no mark means an inactive call. The source made the active and inactive calls.

For `FC(F)(F)c1ccc2nc(-c3nc(-c4ccccc4)n4ccccc34)[nH]c2c1`, the growth is 78.9% in the test with NCI-H23 lung; 99.4% in the test with NCI-H226 lung; 55% in the test with NCI-H322M lung; 110% in the test on HOP-62 NSCLC; 59.4% in the test on NCI-H460 lung; 68.3% with NCI-H522 lung. The growth was 49.5% in the test on A549/ATCC NSCLC; 40.2% in the test with 786-0 renal; 58.9% in the test on COLO 205 colon; 68.7% with DU-145 prostate; 82.7% in the test on K-562 leukemia; 22.1% with MDA-MB-231 breast. In addition, the growth in the test on RXF 393 renal is 94.4%; in the test with SF-268 CNS it was 49.1%; in the test on SF-295 CNS, 104%; in the test with SF-539 CNS it was 35.1%; in the test with UACC-257 melanoma, 81.7%; with M14 melanoma, 96%. Further, the growth with HCT-15 colon is 60.4%.
With `COc1ccc(-c2nc3sc(-c4ccc(OC)cc4)c(-c4ccc(OC)cc4)n3c2/C=C/c2ccc(C(C)C)cc2)cc1`, the growth in the test on NCI-H23 lung was 95.6%; with NCI-H226 lung it was 90.9%; in the test on NCI-H322M lung, 96.5%; in the test on HOP-62 NSCLC, 95.1%; with NCI-H460 lung, 101%; in the test with NCI-H522 lung, 76.5%. The growth with A549/ATCC NSCLC was 95.2%; in the test on 786-0 renal, 99.2%; in the test with COLO 205 colon it was 107%; with DU-145 prostate, 115%; in the test on K-562 leukemia it was 105%; in the test on MDA-MB-231 breast, 90.9%. The growth is 92.4% with RXF 393 renal; 106% in the test on SF-268 CNS; 96.6% with SF-295 CNS; 94.3% with SF-539 CNS; 95.6% in the test on UACC-257 melanoma; 98.4% in the test with M14 melanoma. Also, in the test with HCT-15 colon, the growth is 92.5%.
Regarding `O=C(Nc1ccncc1)C(=O)c1cn(S(=O)(=O)c2ccc(F)cc2)c2ccccc12`, the growth was 36.8% with NCI-H23 lung; 53.7% in the test on NCI-H226 lung; 84.9% in the test on NCI-H322M lung; 36.2% in the test with HOP-62 NSCLC; 74.7% with NCI-H460 lung; 0.626% (active) in the test on NCI-H522 lung. Moreover, the growth is 82.3% in the test with A549/ATCC NSCLC; 43.9% in the test on 786-0 renal; 103% in the test on COLO 205 colon; 32% in the test on DU-145 prostate; 9.29% (active) in the test on K-562 leukemia; 57.8% in the test with MDA-MB-231 breast. Besides, the growth was 68.1% in the test with RXF 393 renal; 47.9% in the test with SF-268 CNS; 61.3% in the test with SF-295 CNS; 16.2% with SF-539 CNS; 49.1% in the test with UACC-257 melanoma; 14% with M14 melanoma. Besides, the growth with HCT-15 colon was 23.1%.
With `CCCCCCCCCCCCCCCCCC(=O)OCCCCCCC`, the growth is 94.8% with NCI-H23 lung; 89.6% with NCI-H226 lung; 109% with NCI-H322M lung; 121% in the test with HOP-62 NSCLC; 109% in the test on NCI-H460 lung; 107% with NCI-H522 lung. Besides, the growth in the test with A549/ATCC NSCLC is 95.2%; in the test on 786-0 renal it was 114%; in the test with COLO 205 colon, 110%; with DU-145 prostate it was 104%; with MALME-3M melanoma, 115%; in the test on MDA-MB-231 breast it was 98.7%. The growth with RXF 393 renal was 96.4%; with SF-268 CNS, 94.9%; with SF-295 CNS, 99.9%; with SF-539 CNS, 112%; with UACC-257 melanoma, 109%; with M14 melanoma it was 108%. In the test with HCT-15 colon, the growth was 95.5%.
With `CCc1ccc2c(c1)N(CCO)C1=C(C(=O)OC1)C2c1ccccc1` (centres undefined), the growth in the test with NCI-H23 lung is 101%; with NCI-H226 lung it was 102%; in the test on NCI-H322M lung, 115%; in the test on HOP-62 NSCLC, 81.6%; in the test with NCI-H460 lung, 109%; in the test on NCI-H522 lung, 4.79% (active). Besides, the growth was 104% in the test on A549/ATCC NSCLC; 97.1% with 786-0 renal; 109% in the test with COLO 205 colon; 115% with DU-145 prostate; 49.1% in the test with K-562 leukemia; 103% in the test on MDA-MB-231 breast. Besides, the growth was 94.3% in the test on RXF 393 renal; 106% in the test on SF-268 CNS; 86% in the test on SF-295 CNS; 103% in the test with SF-539 CNS; 78.9% in the test with M14 melanoma; 71.6% in the test with HCT-15 colon.
In the case of `CCn1cc(C(=O)O)c(=O)c2cnc(N3CCCC3)nc21`, the growth in the test on NCI-H23 lung is 105%; in the test with NCI-H226 lung it was 94.5%; with NCI-H322M lung, 97.3%; with HOP-62 NSCLC it was 108%; in the test with NCI-H460 lung, 110%; with NCI-H522 lung it was 101%. Moreover, the growth was 96.1% with A549/ATCC NSCLC; 92.6% in the test on 786-0 renal; 111% in the test with COLO 205 colon; 119% in the test with DU-145 prostate; 92.8% with MALME-3M melanoma; 106% in the test with MDA-MB-231 breast. Also, the growth in the test with SF-268 CNS is 116%; in the test with SF-295 CNS, 94.7%; with SF-539 CNS, 100%; with UACC-257 melanoma, 97.2%; with M14 melanoma it was 96.9%; in the test on HCT-15 colon it was 111%.
With `C=C(C(=O)c1ccccc1)C(NC(C)(C)C)c1ccccc1` (centres undefined), the growth in the test on NCI-H23 lung was 31.9%; in the test on NCI-H226 lung, 67.9%; in the test with NCI-H322M lung it was 98.6%; in the test on HOP-62 NSCLC it was 47.5%; in the test on NCI-H460 lung, 26.9%; in the test on NCI-H522 lung, -83.9% (active). In addition, the growth in the test on A549/ATCC NSCLC is 43.2%; with 786-0 renal, 23.1%; with COLO 205 colon, -77% (active); in the test with DU-145 prostate, 20.6%; with K-562 leukemia it was 4.27% (active); in the test with MDA-MB-231 breast, -11.3% (active). Further, the growth was -56.1% (active) in the test with RXF 393 renal; 7.85% (active) with SF-268 CNS; 110% in the test with SF-295 CNS; -24.1% (active) in the test on SF-539 CNS; -15.3% (active) in the test on UACC-257 melanoma; -48.7% (active) in the test with HCT-15 colon.
Regarding `COc1ccc(C2CC(c3ccc(N(C)C)cc3)=NN2c2ccc(S(N)(=O)=O)cc2)cc1` (centres undefined), the growth in the test on NCI-H23 lung is 53.6%; in the test on NCI-H226 lung, 52.4%; with NCI-H322M lung, 83.1%; in the test with HOP-62 NSCLC it was 78.2%; in the test on NCI-H460 lung it was 29.2%; with NCI-H522 lung, 40.9%. In addition, the growth with A549/ATCC NSCLC is 26.1%; with 786-0 renal, 64.3%; with COLO 205 colon, 55.4%; in the test with DU-145 prostate, 78.4%; in the test with MALME-3M melanoma, 83%; with MDA-MB-231 breast, 67.7%. Also, the growth was 63.2% in the test on RXF 393 renal; 59.6% in the test on SF-268 CNS; 35.2% in the test with SF-295 CNS; 114% with SF-539 CNS; 73.7% in the test on UACC-257 melanoma; 69.2% in the test on M14 melanoma. Besides, the growth in the test with HCT-15 colon is 43%.
